{
  "source": "PubChem BioAssay (NCATS)",
  "note": "Records with an inconclusive call do not appear. Unmarked numbers belong to inactive results. Calls follow the shape of the full dose curve. Potency is read from the fitted curve at half-maximal effect.",
  "data": [
    {"assay": "Cell Viability - SK-N-SH (AID 435);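 also: compound exposure lasted 40 h at 37 °C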", "details": "SK-N-SH neuroblastoma cell viability qHTS", "text": "NIH Chemical Genomics Center [NCGC]\nNIH Molecular Libraries Screening Centers Network [MLSCN]\nNational Institutes of Environmental Health Sciences [NIEHS]\nNational Toxicology Program [NTP]\nWe have developed a 1536-well cell-based assay for quantitative high throughput screening (qHTS) against a number of cell lines to determine in vitro cytotoxicity of small molecules. This particular assay uses the SK-N-SH cell line which is derived from human neuroblastoma.\nNCGC Assay Protocol Summary:\nThe CellTiter-Glo luminescent cell viability assay (Promega) is a homogeneous method to measure the number of viable cells in culture. The end point readout of this assay is based on quantitation of intracellular ATP, an indicator of metabolic activity, using the luciferase reaction. Luciferase catalyzes the oxidation of beetle Luciferin to oxyluciferin and light in the presence of ATP. The luminescent signal is proportional to amount of ATP present.\nUsing the CellTiter-Glo luminescent cell viability assay, the amount of cellular ATP was measured in the SK-N-SH cell line with complete culture medium following compound treatment for 40 hours. The assay was performed in opaque white Kalypsys 1536-well plates. In the screen, tamoxifen and doxorubicin were used as positive controls. Library compounds were measured for their ability to cause acute toxicity in the cell line, as reflected by a decrease in intracellular ATP levels, in a concentration-dependent manner. Data were normalized to the controls for basal activity (DMSO only) and 100% inhibition (100 uM tamoxifen). AC50 values were determined from concentration-response data modeled with the standard Hill equation.\nqHTS protocol fo CellTiter Glo SK-N-SH cellular assay\n[Step] [Parameter] [Value] [Description]\n1. Reagent; 5 uL; 1500 SK-N-SH cells/well\n2. Time; 5 hr; 37 °C incubation\n4. Controls; 23 nL; Tamoxifen 0.34 uM to 100 uM & Doxorubicin 0.02 nM to 100 uM\n5. Time; 40 hr; 37 °C incubation\n6. Reagent; 5 uL; CellTiter Glo reagent\n7. Time; 20 min; Room Temperature\n8. Detection; Luminescence; Viewlux plate reader\nKeywords: cell viability, cytotoxicity, SK-N-SH cell line, luminescence, NTPHTS, NTPHTS_NCGC, NIEHS, EPA, DSSTox, MLSMR, MLSCN, NIH Roadmap, qHTS, NCGC", "units": {"Potency": "µM"}, "values": [
      {"molecule": "COc1cc(OC)c(OC)cc1C=O", "Potency": "> 92"},
      {"molecule": "CN1C[C@H](C(=O)N[C@]2(C)O[C@@]3(O)[C@@H]4CCCN4C(=O)[C@H](Cc4ccccc4)N3C2=O)C=C2c3cccc4[nH]cc(c34)C[C@H]21", "Potency": "> 92"},
      {"molecule": "NCCc1ccc(O)cc1", "Potency": "> 92"},
      {"molecule": "C[C@]12CCC(=O)C=C1CC[C@@H]1[C@@H]2CC[C@]2(C)C(=O)CC[C@@H]12", "Potency": "> 92"},
      {"molecule": "Nc1ccccc1", "Potency": "> 92"},
      {"molecule": "CCC(C)(C)c1ccc(O)cc1", "Potency": "> 92"},
      {"molecule": "O=P1(N(CCCl)CCCl)NCCCO1", "note": "(stereo not given)", "Potency": "> 92"},
      {"molecule": "C[C@]1(O)CC[C@H]2[C@@H]3CCC4=CC(=O)CC[C@]4(C)[C@@]3(F)[C@@H](O)C[C@@]21C", "Potency": "> 92"},
      {"molecule": "Oc1ccc(Cl)cc1", "Potency": "> 92"},
      {"molecule": "CC(C)c1cccc(C(C)C)c1O", "Potency": "> 92"},
      {"molecule": "Nc1ccccc1C(=O)O", "Potency": "> 92"},
      {"molecule": "COP(=S)(OC)Oc1ccc(SC)c(C)c1", "Potency": "> 92"},
      {"molecule": "CCCC(C)(COC(N)=O)COC(N)=O", "Potency": "> 92"},
      {"molecule": "COC(=O)C(c1ccccc1)C1CCCCN1", "note": "(stereo not given)", "Potency": "> 92"},
      {"molecule": "CC(C)NC(C)C", "Potency": "> 92"}
    ]}
  ]
}
